CHX counter: Cycloheximide Counterscreen for Small Molecule Inhibitors of Shiga Toxin; AID 2314, 2010; max response, %; cell reporter, cycloheximide protein synthesis inhibition counterscreen; actives 12% (n = 300,000); in the data active = max response mostly above about 13%, no sharp cut-off; inactive = mostly below about 14%; note: read at 38.3 µM for the half of the compounds with a filed dose
Pf growth 96h: Primary qHTS for delayed death inhibitors of the malarial parasite plastid, 96 hour incubation | P. falciparum luciferase reporter growth, 96 h | Potency, µM (highest dose often 28.7 µM), usual class: inhibitors | actives 6.9% (n = 320,000) | AID 504834, 2011
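Compounds incubated with erythrocytes infected by luciferase-expressing P. falciparum (2% hematocrit, 0.05% parasitemia final) for 96 hours, 37 C in 5% CO2. Growth inhibition scored as decreased luciferase luminescence.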
Shiga inhibitor: A qHTS for Small Molecule Inhibitors of Shiga Toxin. Vero cells, Shiga toxin protein synthesis inhibition reporter. inhibition, % at 38.7 µM. actives 9.2% (n = 290,000); in the data active = inhibition mostly above about 28%, no sharp cut-off; inactive = mostly below about 43%
Pf growth 48h: Primary qHTS for delayed death inhibitors of the malarial parasite plastid, 48 hour incubation | P. falciparum luciferase growth in erythrocytes, 48 h | Potency, µM (top dose mostly 28.7 µM), hits mostly inhibitors | actives 5.9% (n = 310,000)
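Compounds are pin-transferred into medium, infected erythrocytes (2% hematocrit, 0.1% parasitemia final) are added, and plates sit one parasite generation at 37 C in 5% CO2. Detection reagent is then added and luminescence measured.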
Each line names hits and unclear results; the compound was inactive in the other large screens; ! = not active in a repeat. In the library only some 21% were active in any assay of this set; here they are far more common. Unless noted, calls come from the whole dose curve; as a rule, active = well fitted inhibition curve with a large enough effect; inconclusive = small, poorly fitted or top-dose-only effect, or another doubt; inactive = no such curve, though single readings can be large or run the other way.

CCOc1ccc(NC(=O)CCSc2ccc(C)cc2)cc1	none
COc1ccc(C(c2sc3nc(C)nn3c2O)N2CCC(O)CC2)cc1OC (stereo unspecified)	none
Cc1ccc(N2CCN(S(=O)(=O)c3c(C)noc3C)CC2C)cc1 (stereo unspecified)	none
COCCn1c(=S)[nH]c2cc(C(=O)N3CC(C)CC(C)C3)ccc2c1=O (stereo unspecified)	none
CSc1cc(-c2ccc(Cl)cc2)c(C(=O)NC(C)C)s1	none
O=C(NC1CCCCC1)c1cc2cc(Br)ccc2o1	CHX counter 58, Shiga inhibitor 76
COc1cc([N+](=O)[O-])ccc1N=Nc1c(N)[nH]n(-c2ccccc2)c1=O	none
Cc1ccc(N2C(=O)N(CC(=O)NCc3ccccc3Cl)C(=O)C2C)cc1 (stereo unspecified)	Pf growth 48h 10.4µM
Cc1ccsc1C(=O)NCC(=O)OCc1ccccc1	CHX counter 30, Shiga inhibitor 61
Oc1ccccc1-c1nc(NCC2CCCO2)c2ccccc2n1 (stereo unspecified)	Pf growth 96h 10.4µM, Pf growth 48h inconclusive
O=C(Nc1nccs1)C1CCN(S(=O)(=O)c2ccccc2)CC1	none
CCOC(=O)Nc1ccc2c(C)cc(=O)oc2c1	CHX counter 30, Pf growth 96h inconclusive, Shiga inhibitor 60
CC(=O)OC(c1nc2ccccc2c(=O)n1C1CC2(OC1=O)c1ccccc1N1C(=O)C(C)(C)N(O)C12)C(C)C (stereo unspecified)	Pf growth 96h 10µM, Pf growth 48h 2.1µM
C/C(=N\Nc1ccc(F)cc1F)c1cccs1	CHX counter 35
O=C(c1ccco1)c1cn(Cc2ccccc2Cl)c2ccccc12	CHX counter 42, Pf growth 48h inconclusive (no result: Pf growth 96h)
O=C1c2ccccc2C(=O)N1CCOCCN1C(=O)c2ccccc2C1=O	none (no result: Pf growth 96h)
CCc1ccc(NC(=O)c2cc(-c3ccco3)on2)cc1	CHX counter 52, Pf growth 96h 2.9µM, Shiga inhibitor 57
COCCN=c1scc(-c2cc(OC)c(OC)c(OC)c2)n1/N=C/c1c(C)[nH]c2ccccc12	Pf growth 96h 2.62µM, Pf growth 48h 7.38µM
NC(=O)CN1CCN(Cc2ccc3c(c2)OCO3)CC1	Pf growth 96h 12µM (no result: Shiga inhibitor)
CCOc1ccccc1/C=N/NC(=O)c1cccc(Cl)c1	Shiga inhibitor 57.3
CNC(=O)c1c(C)nn(-c2ccc(F)c(Cl)c2)c1-c1cc(C)on1	none
CC(OC(=O)CCN=C1NS(=O)(=O)c2ccccc21)C(=O)NCc1ccccc1 (stereo unspecified)	none (no result: CHX counter, Shiga inhibitor)
Cc1ccc(NC(=O)c2cccs2)cc1NC(=O)c1ccc(F)cc1	Pf growth 96h 10.4µM (no result: Shiga inhibitor)
COc1ccc2[nH]cc(CCN=C3SCC(=O)N3C)c2c1	Pf growth 96h 12µM (no result: Pf growth 48h)
CCc1c(C)nc2[nH]nc(-c3ccccc3C)n2c1=O	none (no result: Pf growth 96h)
O=C1C(C=Nc2ccc(F)cc2)=C(O)c2ccccc21	CHX counter 61, Pf growth 96h inconclusive, Shiga inhibitor 134
O=C(O)/C=C/c1cn(-c2ccccc2)nc1-c1ccc(-c2ccc([N+](=O)[O-])cc2)o1	none
COCCCN1C(=O)N(c2ccc(F)cc2)C(=O)C1CC(=O)Nc1ccc(OC)cc1 (stereo unspecified)	none
Oc1c(N=Nc2ccccn2)ccc2ccccc12	CHX counter 36, Pf growth 96h 8.3µM, Shiga inhibitor 79, Pf growth 48h inconclusive
COc1ccc(/C=C/c2c([N+](=O)[O-])c(=O)n(C)c(=O)n2C)c(OC)c1OC	Pf growth 48h inconclusive
CC(C)(C)C(C(=O)Oc1ccccc1)c1ccccc1 (stereo unspecified)	Pf growth 96h inconclusive (no result: CHX counter, Shiga inhibitor)
O=c1c(/C=N/O)c(Nc2ccccc2)nc2ccccn12	Pf growth 96h inconclusive
NS(=O)(=O)C#Cc1ccccc1	CHX counter 26.4, Shiga inhibitor 15.2 (no result: Pf growth 96h, Pf growth 48h)
CN1CCN(C(=O)c2ccccc2-c2nc(-c3ccc(Cl)cc3)no2)CC1	none (no result: Pf growth 96h)
CCN(CC)C(=O)COC(=O)c1cc(-c2ccc(OC)cc2)nc2ccccc12	CHX counter 23 (no result: Pf growth 96h)
O=C(NNC(=O)c1nn(-c2ccc(F)cc2)ccc1=O)c1ccccc1Cl	none
O=S(=O)(Cc1ccccc1)c1cnc2ccccc2n1	Pf growth 48h 10µM (no result: Pf growth 96h)
COc1ccccc1NC(=O)C1=C(C)NC(SCC(=O)c2ccccc2)=C(C#N)C1c1ccco1 (stereo unspecified)	Pf growth 48h 9.28µM (no result: Pf growth 96h)
CN(Cc1ccccc1)c1ccc(S(=O)(=O)N2CCC(C(=O)O)CC2)cc1[N+](=O)[O-]	none
Cc1cccc2cc3c(N)c(C(=O)Nc4ccc(N5CCOCC5)cc4)sc3nc12	Pf growth 96h inconclusive, Pf growth 48h inconclusive
CCOC(=O)CN(C(=O)CSc1nnc2c(n1)[nH]c1ccccc12)c1ccccc1	Pf growth 96h inconclusive, Pf growth 48h 7.4µM
Cc1c(-c2ccc(Cl)cc2Cl)nc2ccccc2c1C(=O)NCCN1CCOCC1	Pf growth 96h inconclusive, Pf growth 48h inconclusive
COc1ccc(-c2csc(N(CC3CCCO3)C(=O)c3ccc(C)cc3)n2)cc1 (stereo unspecified)	Pf growth 96h 10µM, Pf growth 48h 5.2µM
COc1ccc(N(CC(=O)NCCSC2CCCCC2)S(=O)(=O)c2ccccc2)cc1OC	Pf growth 96h inconclusive, Pf growth 48h 13.1µM
CN1CCC/C1=C/C=C1\SC(=S)NC1=O	Pf growth 96h inconclusive, Shiga inhibitor 35
O=C(NCc1cccc(Cl)c1)C1CCC(=O)N(CC2CCCCC2)C1 (stereo unspecified)	Pf growth 96h 14.7µM
CCOC(=O)c1sc(NS(=O)(=O)c2ccccc2)nc1C	Pf growth 96h inconclusive
COC(=O)c1scc(C)c1N1C(=O)c2ccccc2C1=O	none
O=C(Nc1ccc(Cl)cc1)N1CCSc2ccccc21	CHX counter 35, Pf growth 96h inconclusive, Pf growth 48h inconclusive
CCCCN1CC(=O)N2[C@H]3c4cc(OC)ccc4OC[C@@H]3[C@H](C(=O)OCC)[C@]2(C)C1=O	Pf growth 96h inconclusive (no result: CHX counter, Shiga inhibitor)
O=[N+]([O-])c1c(Nc2ccc(O)cc2)cc(Cl)c2nonc12	none (no result: Pf growth 48h)
Cc1nc(Cl)sc1C(=O)Nc1ccccc1Cl	Pf growth 48h inconclusive
CCC(=O)c1ccc(O)cc1	Pf growth 96h 15µM!
CC(=O)NC1C(Oc2ccccc2C)OC2COC(c3ccco3)OC2C1O (stereo unspecified)	none
CC[C@H]1C(c2cccc(Cl)c2)=NN(c2ccccc2)[C@@H]1CO	none (no result: Pf growth 96h, Pf growth 48h)
O=C(CSc1ccc(-c2ccco2)nn1)N1CCCCCC1	Shiga inhibitor 51.1
NC(=O)c1c(NC(=O)c2ccc(F)cc2Cl)sc2c1CCC2	CHX counter 25, Shiga inhibitor 31
O=C(COC(=O)/C=C/c1ccccc1)NCCC1=CCCCC1	none
